# About 410 targets per protein were measured; listed, in parts, are those with the strongest signals and a random draw of the rest.
# B1: SAOUHSC 00176 (Staphylococcus aureus) (protein)
# chain: MSKILKCITLAVVMLLIVTACGPNRSKEDIDKALNKDNSKDKPNQLTMWVDGDKQMAFYKKITDQYTKKTGIKVKLVNIGQNDQLENISLDAPAGKGPDIFFLAHDNTGSAYLQGLAAEIKLSKDELKGFNKQALKAMNYDNKQLALPAIVETTALFYNKKLVKNAPQTLEEVEANAAKLTDSKKKQYGMLFDAKNFYFNYPFLFGNDDYIFKKNGSEYDIHQLGLNSKHVVKNAERLQKWYDKGYLPKAATHDVMIGLFKEGKVGQFVTGPWNINEYQETFGKDLGVTTLPTDGGKPMKPFLGVRGWYLSEYSKHKYWAKDLMLYITSKDTLQKYTDEMSEITGRVDVKSSNPNLKVFEKQARHAEPMPNIPEMRQVWEPMGNASIFISNGKNPKQALDEATNDITQNIKILHPSQNDKKGD
# Columns and labels:
# Test in all cases: glycan array binding signal (z-score within array); higher = stronger binding
# Conditions in all cases: glycan notation: IUPAC condensed, linker removed
# [1] = biological target: GlcNAc(b1-3)Gal(b1-4)GlcNAc(b1-2)Man(a1-3)[GlcNAc(b1-3)Gal(b1-4)GlcNAc(b1-2)Man(a1-6)]Man(b1-4)GlcNAc(b1-4)GlcNAc
# Procedure, shortened: (§1)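 Negative Z-scores can be read as non-binding. The Z-score is calculated within each array and then averaged across arrays of one protein sequence at different concentrations or buffers and across linkers. Arrays, 3228 in all, were curated from the Consortium for Functional Glycomics database and kept only where the protein sequence was available.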
# [2] = biological target: GlcNAc(b1-3)Gal(b1-4)GlcNAc(b1-3)Gal(b1-4)GlcNAc(b1-2)[GlcNAc(b1-3)Gal(b1-4)GlcNAc(b1-3)Gal(b1-4)GlcNAc(b1-6)]Man(a1-6)[GlcNAc(b1-3)Gal(b1-4)GlcNAc(b1-3)Gal(b1-4)GlcNAc(b1-2)Man(a1-3)]Man(b1-4)GlcNAc(b1-4)[Fuc(a1-6)]GlcNAc
# Procedure, shortened: as §1
# [3] = biological target: GlcNAc(b1-3)Gal(b1-4)GlcNAc(b1-3)[GlcNAc(b1-3)Gal(b1-4)GlcNAc(b1-3)]GalNAc
# Procedure, shortened: as §1
# [4] = biological target: GlcNAc(b1-3)[GlcNAc(b1-6)]GalNAc
# Procedure, shortened: as §1
# [5] = biological target: GlcNAc(b1-6)Gal(b1-4)GlcNAc
# Procedure, shortened: as §1
# Kdn(a2-3)Gal(b1-3)GalNAc = biological target: Kdn(a2-3)Gal(b1-3)GalNAc
# Procedure, shortened: as §1
# Kdn(a2-3)Gal(b1-4)GlcNAc = biological target: Kdn(a2-3)Gal(b1-4)GlcNAc
# Procedure, shortened: as §1
# [6] = biological target: Man(a1-2)Man(a1-3)[Man(a1-6)]Man(a1-6)[Man(a1-2)Man(a1-3)]Man(b1-4)GlcNAc(b1-4)GlcNAc
# Procedure, shortened: as §1
# Neu5Ac(a2-3)Gal = biological target: Neu5Ac(a2-3)Gal
# Procedure, shortened: as §1
# [7] = biological target: Neu5Ac(a2-3)Gal(b1-3)GlcNAc(b1-2)Man(a1-3)[Neu5Ac(a2-3)Gal(b1-3)GlcNAc(b1-2)Man(a1-6)]Man(b1-4)GlcNAc(b1-4)GlcNAc
# Procedure, shortened: as §1
# [8] = biological target: Neu5Ac(a2-3)Gal(b1-3)GlcNAc(b1-3)Gal(b1-3)GlcNAc
# Procedure, shortened: as §1
# [9] = biological target: Neu5Ac(a2-3)Gal(b1-3)[Fuc(a1-4)]GlcNAc
# Procedure, shortened: as §1
# [10] = biological target: Neu5Ac(a2-3)Gal(b1-4)GlcNAc(b1-2)Man
# Procedure, shortened: as §1
# [11] = biological target: Neu5Ac(a2-3)Gal(b1-4)GlcNAc(b1-2)[Neu5Ac(a2-3)Gal(b1-4)GlcNAc(b1-4)]Man(a1-3)[GlcNAc(b1-4)][Neu5Ac(a2-3)Gal(b1-4)GlcNAc(b1-2)[Neu5Ac(a2-3)Gal(b1-4)GlcNAc(b1-6)]Man(a1-6)]Man(b1-4)GlcNAc(b1-4)GlcNAc
# Procedure, shortened: as §1
# [12] = biological target: Neu5Ac(a2-3)Gal(b1-4)GlcNAc(b1-3)Gal(b1-3)GlcNAc
# Procedure, shortened: as §1
# [13] = biological target: Neu5Ac(a2-3)Gal(b1-4)GlcNAc(b1-3)Gal(b1-4)GlcNAc
# Procedure, shortened: as §1
# [14] = biological target: Neu5Ac(a2-3)Gal(b1-4)GlcNAc(b1-3)Gal(b1-4)[Fuc(a1-3)]GlcNAc
# Procedure, shortened: as §1
# [15] = biological target: Neu5Ac(a2-3)Gal(b1-4)GlcNAc6S
# Procedure, shortened: as §1
# [16] = biological target: Neu5Ac(a2-3)Gal(b1-4)[Fuc(a1-3)]GlcNAc
# Procedure, shortened: as §1
# [17] = biological target: Neu5Ac(a2-3)GalNAc(b1-4)GlcNAc
# Procedure, shortened: as §1
# [18] = biological target: Neu5Ac(a2-6)Gal(b1-4)GlcNAc
# Procedure, shortened: as §1
# [19] = biological target: Neu5Ac(a2-6)Gal(b1-4)GlcNAc(b1-2)Man(a1-3)[Neu5Ac(a2-3)Gal(b1-4)GlcNAc(b1-2)Man(a1-6)]Man(b1-4)GlcNAc(b1-4)GlcNAc
# Procedure, shortened: as §1
# [20] = biological target: Neu5Ac(a2-6)Gal(b1-4)GlcNAc(b1-3)Gal(b1-3)GlcNAc
# Procedure, shortened: as §1
# [21] = biological target: Neu5Ac(a2-6)Gal(b1-4)GlcNAc(b1-3)Gal(b1-4)GlcNAc(b1-3)Gal(b1-4)GlcNAc(b1-2)Man(a1-3)[Neu5Ac(a2-6)Gal(b1-4)GlcNAc(b1-3)Gal(b1-4)GlcNAc(b1-3)Gal(b1-4)GlcNAc(b1-2)Man(a1-6)]GalNAc
# Procedure, shortened: as §1
# [22] = biological target: Neu5Ac(a2-6)GlcNAc(b1-4)GlcNAc(b1-4)GlcNAc
# Procedure, shortened: as §1
# Neu5Ac(a2-8)Neu5Ac = biological target: Neu5Ac(a2-8)Neu5Ac
# Procedure, shortened: as §1
# [23] = biological target: Neu5Ac(a2-8)Neu5Ac(a2-8)Neu5Ac
# Procedure, shortened: as §1
binder,measurement,setting,value
B1,glycan array binding signal (z-score),[1],-0.101
same,glycan array binding signal (z-score),[2],-0.059
same,glycan array binding signal (z-score),[3],-0.02
same,glycan array binding signal (z-score),[4],-0.149
same,glycan array binding signal (z-score),[5],-0.124
same,glycan array binding signal (z-score),Kdn(a2-3)Gal(b1-3)GalNAc,-0.129
same,glycan array binding signal (z-score),Kdn(a2-3)Gal(b1-4)GlcNAc,-0.143
same,glycan array binding signal (z-score),[6],-0.172
same,glycan array binding signal (z-score),Neu5Ac(a2-3)Gal,-0.179
same,glycan array binding signal (z-score),[7],1.08
same,glycan array binding signal (z-score),[8],-0.055
same,glycan array binding signal (z-score),[9],-0.157
same,glycan array binding signal (z-score),[10],0.473
same,glycan array binding signal (z-score),[11],-0.073
same,glycan array binding signal (z-score),[12],-0.09
same,glycan array binding signal (z-score),[13],0.002
same,glycan array binding signal (z-score),[14],-0.015
same,glycan array binding signal (z-score),[15],-0.027
same,glycan array binding signal (z-score),[16],-0.132
same,glycan array binding signal (z-score),[17],-0.141
same,glycan array binding signal (z-score),[18],-0.148
same,glycan array binding signal (z-score),[19],-0.114
same,glycan array binding signal (z-score),[20],-0.079
same,glycan array binding signal (z-score),[21],0.358
same,glycan array binding signal (z-score),[22],2.56
same,glycan array binding signal (z-score),Neu5Ac(a2-8)Neu5Ac,-0.022
same,glycan array binding signal (z-score),[23],-0.055
